According to PubChem BioAssay AID1789 (The Scripps Research Institute Molecular Screening Center, 2009):
About 2,700 (0.93%) of roughly 290,000 compounds were called active. The sample holds actives, similar compounds and a random draw of the others, so the mix is not that of the screen.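 How the source made its calls: active means inhibition above the screen-wide mean plus 3 SD, computed separately per campaign (cut at about 16% in these data); inactive means the rest.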

tested on: Heat shock protein HSP 90 (rabbit reticulocyte lysate; luciferase refolding); assay: inhibitors of HSP90 chaperone activity – cell lysate, luminescence, primary screen (AID 1789); settings: 3 h, at 5.6 µM, active compounds read high;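 further: 0% = DMSO wells and 100% = 60 µM geldanamycin wells; inhibitors lower the luminescence because luciferase stays unfolded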

inhibition, inactive:
O=C(NCCc1ccc(Cl)cc1Cl)c1cc([N+](=O)[O-])c[nH]c1=O -4.08%
O=C(CCc1c[nH]c2ccccc12)NCCOc1ccccc1 -0.52%
CC(C)(C)Nc1nc(-c2ccccn2)nc2ccccc12 -0.49%
Cc1ccc(S(=O)(=O)NCC(=O)Nc2ccc3c(c2)OCCO3)cc1 5.88%
COCCn1c(N)c(NCc2ccccc2)c(=O)[nH]c1=O 7.03%
CNC(=S)N/N=C/c1ccc(N2CCOCC2)s1 5.17%
CCN(CC)CCN(C(=O)c1cc(Cl)sc1Cl)c1nc2cc3c(cc2s1)OCO3 0.85%
CC(=O)c1ccc(S(=O)(=O)N(C)CCCC(=O)N(C)Cc2ccccc2F)cc1 0.72%
O=C(Oc1ccc(-c2nc(-c3ccccn3)no2)cc1)c1ccccc1 3.06%
CCN(C(=O)c1cc([N+](=O)[O-])ccc1NCc1cccnc1)c1ccccc1 -2.39%
O=C(COc1ccc2ccc(=O)oc2c1)NCC(O)c1ccccc1 (configuration not stated) -3.81%
Cc1cccc(C(=O)OC(C)CN2CCCC2)c1 (configuration not stated) 0.74%
COC(=O)C1=C(O)/C(=C/c2ccc(OCC(=O)Nc3ccccc3)cc2)N=C1C 3.09%
O=C(Nc1ccccc1F)c1ccc2c(c1)OCO2 4.08%
CCN(CC)S(=O)(=O)c1ccc(-c2cn3ccc(C)cc3n2)cc1 1.15%
O=C(Cn1ncc(N2CCCC2)c(Br)c1=O)c1ccc(Cl)cc1 -0.91%
COc1ccc(OC)c(NC(=O)c2cccc(S(=O)(=O)N3CCN(C(C)=O)CC3)c2)c1 0.82%
Oc1ccc(-c2onc3ccc(Cl)cc23)cc1 -0.76%
COc1ccc(C2NC(=S)NC3=C2CCc2ccccc23)cc1OC (configuration not stated) -4.91%
COc1ccc(-c2cn3ccsc3n2)cc1 6.4%
O=[N+]([O-])c1ccc(F)cc1Oc1nc(-c2cccnc2)nc2ccccc12 2.73%

inhibition, active:
CCOc1ccc(C2NC(=S)NC3=C2CCc2ccccc23)cc1 (configuration not stated) 24.1%
COc1cc(SC)ccc1C(=O)Nc1nc(C)cs1 82.5%
Cc1nnc(SCC(=O)N2c3ccccc3C(C)(c3ccc(Cl)cc3)CC2(C)C)s1 (configuration not stated) 58.2%
O=C(Nc1ccn(Cc2ccccc2)n1)c1n[nH]c([N+](=O)[O-])c1Cl 22.3%
O=C(Nc1ccccc1)c1ccc2c(c1)OCCCO2 31.5%
CN(c1ccc2nc3ccccc3c(=O)n2n1)C1CCCCC1 85.9%
